Data published in PubChem BioAssay (NCI).
This is part of a sample that, as a whole, favours compounds with a hit. Of some 79,000 tested, about 15% had one in any assay. No stated cut-off is given here; in the data, active means growth inhibition above about 70%; inactive means the rest.

Assays:
[1] = NCI Yeast Anticancer Drug Screen. Data for the rad50 strain (AID 155);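 further: 0% = growth of vehicle-only cultures of the same strain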; conditions: S. cerevisiae rad50 strain growth inhibition; at 50.0 µM; stronger effect = higher value
Summary of the method: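 Vehicle-treated cultures provide the reference for the growth inhibition reported for compound-exposed, repair-deficient yeast.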

[2] = NCI Yeast Anticancer Drug Screen. Data for the mec2-1 strain (AID 157); conditions: S. cerevisiae mec2-1 strain, at 50.0 µM, stronger effect = higher value
Summary of the method: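 Each compound was tested on mec2-1 yeast, a strain altered in DNA damage repair or cell cycle control. Growth inhibition is reported relative to vehicle.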

[3] = NCI Yeast Anticancer Drug Screen. Data for the sgs1 mgt1 strain (AID 161);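 further: 0% = growth of cultures given vehicle only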; conditions: S. cerevisiae sgs1 mgt1 strain, at 50.0 µM, stronger effect = higher value
Summary of the method: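 Read-out: growth inhibition vs vehicle controls. Cells: mutant yeast strain deficient in DNA damage repair.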

[4] = NCI Yeast Anticancer Drug Screen. Data for the cln2 rad14 strain (AID 165);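 further: 0% = growth equal to vehicle treated cultures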; conditions: S. cerevisiae cln2 rad14 strain, at 50.0 µM, stronger effect = higher value
Summary of the method: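 Test compounds were added to cln2 rad14 yeast cultures; inhibition of growth was then determined by comparison with vehicle treatment.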

[5] = NCI Yeast Anticancer Drug Screen. Data for the bub3 strain (AID 167); conditions: S. cerevisiae bub3 mutant strain, at 50.0 µM, stronger effect = higher value
Summary of the method: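 Mutant yeast screening strain plus compound; vehicle-treated cultures serve as the 0% inhibition reference.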

[6] = NCI Yeast Anticancer Drug Screen. Data for the mlh1 rad18 strain (AID 175); conditions: S. cerevisiae mlh1 rad18 strain growth inhibition; at 50.0 µM; stronger effect = higher value
Summary of the method: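 Inhibition values reflect reduced growth of mutant yeast versus vehicle-treated controls following compound exposure; the mutations affect DNA damage repair.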

Measured: growth inhibition

CCCOc1cc2c(cc1C(C)c1ccc(OCC)c(C)c1)OCO2 (stereo unspecified)
inactive: [1] -1.7% | [2] 0.75% | [3] -9.05% | [4] -94% | [5] -3.9% | [6] -5.1%

Cc1cc(Br)ccc1NC1=CC(=O)C(=O)c2ccccc21
inactive: [1] 9.95% | [2] 19.6% | [3] -3.4% | [4] 11.3% | [5] 13.2% | [6] 32.1%

CC(C)(C)OC(=O)C1C(=O)CC(c2ccccc2)C1c1ccccc1 (stereo unspecified)
inactive: [1] -3.05% | [2] -3% | [3] 1.25% | [4] -7.8% | [5] -5.7% | [6] -1.9%

CCOC(=O)c1ccncc1
inactive: [1] 23.6% | [2] -0.95% | [3] 21.7% | [4] -4.4% | [5] -1.5% | [6] 6.4%

Brc1nc2c3ccccc3ncn2c1Br
inactive: [1] 45.2% | [2] -3.05% | [3] 21.3% | [4] -4.25% | [5] 1.7% | [6] 23.3%

CCCCCCCCCCCCCCCC(=O)CCCCCCCCCCCCCCC
inactive: [1] 21.1% | [2] -15.9% | [3] 6.35% | [4] -3.8% | [5] -0.95% | [6] 28.9%

CN(C)CCOC(=O)c1cccc(CCl)c1
inactive: [1] 15.9% | [2] 6.3% | [3] 5.75% | [4] 44.4% | [5] 25.4% | [6] 7.95%

Cn1c(N(CCO)CCO)cnc1[N+](=O)[O-]
inactive: [1] 11.7% | [2] 8.8% | [3] -21.8% | [4] -16.4% | [5] -17.6% | [6] -4.8%

CC(C)(C)c1cc(CN2CCOCC2)cc(C(C)(C)C)c1O
inactive: [1] 8% | [2] 5% | [3] 0.7% | [4] 0.15% | [5] -3.15% | [6] 14.3%

CCc1nc(N)nc(N)c1-c1ccc(Cl)c(N=CN(C)C)c1
inactive: [1] 31.8% | [2] 23.1% | [3] 26.9% | [4] 29.8% | [5] 16.6% | [6] 51.5%

COc1cccc(C2c3cc4c(cc3OC(C)(OC)C2C)OCO4)c1 (stereo unspecified)
inactive: [1] 19.8% | [2] 22.8% | [3] 21.4% | [4] -83.6% | [5] 4.25% | [6] 15.8%

c1ccc2c(c1)SCCCSCCCS2
inactive: [1] -4.35% | [2] -4.6% | [3] -5.45% | [4] -9.4% | [5] 9.15% | [6] -11.4%

CO/C(N)=C(\C#N)N=Cc1ccco1
inactive: [1] -21.4% | [2] -22.4% | [3] -4.65% | [4] 11.8% | [5] -4.55% | [6] 9.3%

CC(=O)N1Cc2c(N)ncnc2C1C (stereo unspecified)
inactive: [1] -10.9% | [2] -9.45% | [3] -18.8% | [4] -7.25% | [5] -0.25% | [6] -12.2%

CC1CNC(=S)N(c2cccc3ccccc23)C1=O (stereo unspecified)
inactive: [1] -4.8% | [2] -1% | [3] -3.7% | [4] -5% | [5] -9.35% | [6] 4.2%

CC(C)(C)NC(=O)Nc1nccs1
inactive: [1] 7.8% | [2] -7.9% | [3] -6.2% | [4] -86.5% | [5] -3.9% | [6] 9.85%

Cc1cc2c(=O)cc(-c3ccncc3)oc2c(C(=O)O)c1C
inactive: [1] 20.7% | [2] 0.2% | [3] -10.3% | [4] 20.5% | [5] 26.9% | [6] -5.5%

Fc1ccc2cc3cccc[n+]3cc2c1
inactive: [1] 27.1% | [2] 7.05% | [3] 32.4% | [4] 14.4% | [5] 10.1% | [6] 2.35%

COc1ncc(/C=C2\OC(=O)c3ccccc32)c(OC)n1
inactive: [1] 1.6% | [2] -16.1% | [3] 19.9% | [4] 2.6% | [5] 6.05% | [6] 16.9%

O=C1CC2(CC(=O)N1CCc1c[nH]c3ccccc13)OCCO2
inactive: [1] -1.35% | [2] 9.05% | [3] 10.1% | [4] -0.5% | [5] 20.6% | [6] -6.15%

CCCCCCCCCCCCCCCCN1C(=O)C2C(C1=O)C1(Cl)C(Cl)=C(Cl)C2(Cl)C1(Cl)Cl (stereo unspecified)
inactive: [1] 7.85% | [2] -6.3% | [3] -2.55% | [4] -0.65% | [5] -4.6% | [6] 10.2%

CN(C)c1ccc(Cc2ccc(N(C)C)c3cccnc23)c2ncccc12
inactive: [1] -5.45% | [2] -9.65% | [3] 13.7% | [4] -13.4% | [5] 12.3% | [6] 1.4%

Cc1cccc(C(C#N)C(=O)CCCC(=O)Nc2ccccc2[N+](=O)[O-])c1 (stereo unspecified)
inactive: [1] -44.1% | [2] 9.4% | [3] 5.15% | [4] -36.6% | [5] 6.9% | [6] 11%

OCC(O)Cn1cnc2c(NO)ncnc21 (stereo unspecified)
inactive: [1] -18.2% | [2] -20.8% | [3] -8% | [4] -15.2% | [5] 4.85% | [6] 11.1%

O=C(Nc1ccc(CSc2ccc(Cl)cc2)o1)N1CCOCC1
inactive: [1] 15.7% | [2] 8% | [3] 40.8% | [4] 20.9% | [5] 38.4% | [6] 25.4%

CC1=CC(=O)/C(=C/n2c(=S)[nH]c3ccc([N+](=O)[O-])cc32)C(=O)O1
inactive: [1] 2.1% | [2] -44.7% | [3] -9.5% | [4] 6.85% | [5] 6.6% | [6] -46.3%

CC1CN(C(=S)Nc2cccc3ccccc23)CC(C)O1 (stereo unspecified)
inactive: [1] 19.4% | [2] 36.5% | [3] 44.9% | [4] 22% | [5] 44.8% | [6] 7.8%

CCC(Cl)(c1ccccc1)C(O)C(=O)OC(C)C (stereo unspecified)
inactive: [1] 8% | [2] 2.65% | [3] 10.8% | [4] -2.35% | [5] -6.3% | [6] 11.8%

CC(C)c1ccc(/C=N\N(C)C)cc1
inactive: [1] 2.3% | [2] 2.05% | [3] -13.8% | [4] -5.6% | [5] -2.9% | [6] -1.75%

Cn1ncc2c(NCc3ccccc3)ncnc21
inactive: [1] 13.2% | [2] 3.15% | [3] 23.1% | [4] -44% | [5] 2.7% | [6] 0.5%

CCOc1ccc(-c2oc(/C=N/NS(=O)(=O)c3ccc(C)cc3)c([N+](=O)[O-])c2-c2ccc(OCC)cc2)cc1
inactive: [1] 59.7% | [2] 37.5% | [3] 64% | [4] 62.2% | [5] 44.6% | [6] 58.5%

C/C=C/C1OC(OC)(OC)C1(OC)OC (stereo unspecified)
inactive: [1] 38.8% | [2] 9.85% | [3] 18.9% | [4] 3.25% | [5] 11.3% | [6] 11.6%

CC(C)=CC(Cc1ccccc1)S(=O)(=O)c1nc2ccccc2s1 (stereo unspecified)
inactive: [1] 8.8% | [2] 33.4% | [3] 12.1% | [4] 9.4% | [5] 31.2% | [6] -16.9%

COc1ccc([N+](=O)[O-])cc1OC
inactive: [1] 29.9% | [2] -0.15% | [3] 33.1% | [4] 1.65% | [5] 0.45% | [6] 16.1%

Nc1nc(SCc2ccc(F)cc2)c2[nH]cnc2n1
inactive: [1] 16.8% | [2] 9.35% | [3] 12.6% | [4] -8.8% | [5] 12.8% | [6] -21.9%

CCCCCCCCCCCNc1ncnc2[nH]ncc12
inactive: [1] -8.6% | [2] -16.5% | [3] 5.3% | [4] -0.7% | [5] -2.05% | [6] 9.8%
